Measured values published in the supplement of paper PMC10849652.
The full data set covers some 7,900 targets. This sample favours those with a hit. About 0.6% of all pairs of compound and target were hits.

Experiments:
Experiment in all cases: log2 fold change, soluble protein after heating vs DMSO (PISA); higher = thermal stabilisation; K562 cells, 10 uM, 30 min; active = over 0.2 and 3.5 SD of the protein, either way, in both replicates (recomputed)
[1] = compound: CC1=C(C=C(C=C1)NC(=O)C2=CC(=CC=C2)C(C)(C)C#N)NC3=CC4=C(C=C3)N=CN(C4=O)C
Summary of the method: (§1)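 Quantification of soluble protein used TMTpro 16plex LC-MS/MS, with channel sums equalised. Samples were the supernatant after 21,000xg for 90 min of pooled aliquots from K562 cells (2×10^6 cells/mL) treated with 10 μM compound for 30 min, heated for 3 min over 48°C-58°C, and extracted in PBS with 0.5% NP-40 at 4°C. Values, from duplicates, describe thermal stability against control samples on a log2 fold-change scale.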

[2] = compound: CC1=C(C=C(C=C1)NC(=O)C2=CC(=CC=C2)N(C)C)NC(=O)C3=CC=C(C=C3)O
Summary of the method: as §1

[3] = compound: CC1=CC=C(C=C1)SC2=C3C=C(SC3=CN=C2)C(=O)N
Summary of the method: as §1

[4] = compound: CC1=NC(=CC=C1)C2=C(N=C(N2)C(C)(C)C)C3=CC4=NC=CN=C4C=C3
Summary of the method: as §1

Nexturastat A = compound: CCCCN(Cc1ccc(C(=O)NO)cc1)C(=O)Nc1ccccc1 [Nexturastat A]
Summary of the method: as §1

vemurafenib = compound: CCCS(=O)(=O)Nc1ccc(F)c(C(=O)c2c[nH]c3ncc(-c4ccc(Cl)cc4)cc23)c1F [vemurafenib]
Summary of the method: as §1

[5] = compound: CCCS(=O)(=O)Nc1ccc(F)c(C(=O)c2c[nH]c3ncc(Cl)cc23)c1F
Summary of the method: as §1

[6] = compound: CCCc1cc(C)[nH]c(=O)c1CNC(=O)c1cc(-c2ccnc(N3CCN(C)CC3)c2)cc2c1cnn2C(C)C
Summary of the method: as §1

givinostat = compound: CCN(CC)Cc1ccc2cc(COC(=O)Nc3ccc(C(=O)NO)cc3)ccc2c1 [givinostat]
Summary of the method: as §1

barasertib = compound: CCN(CCCOc1ccc2c(Nc3cc(CC(=O)Nc4cccc(F)c4)[nH]n3)ncnc2c1)CCOP(=O)(O)O [barasertib]
Summary of the method: as §1

[7] = compound: CC[C@@H]1C(=O)N(C)c2cnc(Nc3ccc(C(=O)NC4CCN(C)CC4)cc3OC)nc2N1C1CCCC1
Summary of the method: as §1

volasertib = compound: CC[C@@H]1C(=O)N(C)c2cnc(Nc3ccc(C(=O)N[C@H]4CC[C@H](N5CCN(CC6CC6)CC5)CC4)cc3OC)nc2N1C(C)C [volasertib]
Summary of the method: as §1

[8] = compound: CC[C@H](C)N1C=C(C2=C(C=C(C=C21)C3=CN=C(C=C3)N4CCNCC4)C(=O)NCC5=C(C=C(NC5=O)C)C)C
Summary of the method: as §1

epoxomicin = compound: CC[C@H](C)[C@@H](C(=O)N[C@@H]([C@@H](C)O)C(=O)N[C@@H](CC(C)C)C(=O)[C@]1(CO1)C)NC(=O)[C@H]([C@@H](C)CC)N(C)C(=O)C [epoxomicin]
Summary of the method: as §1

[9] = compound: CCn1c(C(=O)N(C2CC2)C2CC2)cc2c3c(ncn3C)c(Nc3cc(C)n(C)n3)nc21
Summary of the method: as §1

[10] = compound: CCn1cc(-c2ccnc3[nH]c(-c4cccc(CN(C)C)c4)cc23)c(-c2ccc(NC(=O)N(C)C)cc2)n1
Summary of the method: as §1

[11] = compound: CN(C)CC(=O)Nc1ccc2[nH]c(=O)c3ccccc3c2c1
Summary of the method: as §1

rosiglitazone = compound: CN(CCOC1=CC=C(C=C1)C[C@H]2C(=O)NC(=O)S2)C3=CC=CC=N3 (racemic) [rosiglitazone]
Summary of the method: as §1

[12] = compound: CN1C2=C(C3=C1C(=O)N(N=C3)CC4=CC(=CC=C4)N)SC(=C2)S(=O)C
Summary of the method: as §1

[13] = compound: CN1CCC(CNc2ccc3ncc(-c4cccc(OC(F)(F)F)c4)n3n2)CC1
Summary of the method: as §1

Measured: log2 fold change

HRC (UniProt P23327)
Chain of UniProt P23327 (P23327 whole entry, looked up): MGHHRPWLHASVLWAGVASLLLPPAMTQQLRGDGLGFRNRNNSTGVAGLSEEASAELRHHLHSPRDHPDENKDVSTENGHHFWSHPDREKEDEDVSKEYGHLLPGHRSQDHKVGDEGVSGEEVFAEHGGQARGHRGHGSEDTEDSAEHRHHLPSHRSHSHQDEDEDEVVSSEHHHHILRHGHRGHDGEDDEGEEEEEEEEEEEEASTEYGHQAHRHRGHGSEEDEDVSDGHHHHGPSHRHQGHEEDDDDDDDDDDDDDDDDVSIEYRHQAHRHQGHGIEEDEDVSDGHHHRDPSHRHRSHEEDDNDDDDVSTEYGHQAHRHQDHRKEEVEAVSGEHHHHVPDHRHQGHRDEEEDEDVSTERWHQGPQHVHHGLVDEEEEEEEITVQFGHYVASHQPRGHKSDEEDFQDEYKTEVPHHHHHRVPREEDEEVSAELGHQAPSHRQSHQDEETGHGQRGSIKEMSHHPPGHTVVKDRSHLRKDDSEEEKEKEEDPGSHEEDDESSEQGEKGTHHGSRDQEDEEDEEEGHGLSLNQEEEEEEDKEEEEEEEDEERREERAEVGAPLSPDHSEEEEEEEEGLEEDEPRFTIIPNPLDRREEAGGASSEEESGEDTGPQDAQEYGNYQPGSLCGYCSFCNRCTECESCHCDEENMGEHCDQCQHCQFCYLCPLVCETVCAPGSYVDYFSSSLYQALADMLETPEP
inactive: [1] -0.199 | [2] 0.031 | [3] 0.008 | [4] 0.005 | Nexturastat A 0.041 | vemurafenib -0.044 | [5] -0.097 | [6] -0.025 | givinostat -0.059 | barasertib 0.021 | [7] 0.01 | volasertib 0.043 | [8] -0.014 | epoxomicin -0.061 | [9] -0.016 | [10] -0.023 | [11] 0.005 | rosiglitazone -0.008 | [12] -0.107 | [13] -0.013

FECH isoform 2 (UniProt P22830)
Chain of UniProt P22830 (P22830 whole entry, looked up): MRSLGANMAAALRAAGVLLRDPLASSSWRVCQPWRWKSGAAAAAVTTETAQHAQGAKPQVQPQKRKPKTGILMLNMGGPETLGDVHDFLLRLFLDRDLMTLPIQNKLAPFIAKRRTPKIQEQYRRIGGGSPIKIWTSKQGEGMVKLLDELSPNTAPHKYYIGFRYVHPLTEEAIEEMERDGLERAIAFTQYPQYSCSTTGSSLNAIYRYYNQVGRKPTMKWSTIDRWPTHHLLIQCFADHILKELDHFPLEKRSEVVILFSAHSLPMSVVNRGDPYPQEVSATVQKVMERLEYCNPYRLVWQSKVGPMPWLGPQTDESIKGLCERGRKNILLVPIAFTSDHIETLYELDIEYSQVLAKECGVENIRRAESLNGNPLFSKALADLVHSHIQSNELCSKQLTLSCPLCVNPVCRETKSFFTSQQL
inactive: [1] 0.45 | [2] 0.162 | [3] -0.16 | [4] -0.006 | Nexturastat A -0.123 | vemurafenib 0.022 | [5] -0.167 | [6] 0.367 | givinostat -0.238 | barasertib -0.049 | [7] 0.399 | volasertib 0.368 | [8] 0.037 | epoxomicin -0.088 | [9] 0.251 | [10] 0.203 | [11] 0.001 | rosiglitazone 0 | [12] -0.123 | [13] 0.163

FYB1 isoform 3 (UniProt O15117)
Chain of UniProt O15117 (O15117 whole entry, looked up): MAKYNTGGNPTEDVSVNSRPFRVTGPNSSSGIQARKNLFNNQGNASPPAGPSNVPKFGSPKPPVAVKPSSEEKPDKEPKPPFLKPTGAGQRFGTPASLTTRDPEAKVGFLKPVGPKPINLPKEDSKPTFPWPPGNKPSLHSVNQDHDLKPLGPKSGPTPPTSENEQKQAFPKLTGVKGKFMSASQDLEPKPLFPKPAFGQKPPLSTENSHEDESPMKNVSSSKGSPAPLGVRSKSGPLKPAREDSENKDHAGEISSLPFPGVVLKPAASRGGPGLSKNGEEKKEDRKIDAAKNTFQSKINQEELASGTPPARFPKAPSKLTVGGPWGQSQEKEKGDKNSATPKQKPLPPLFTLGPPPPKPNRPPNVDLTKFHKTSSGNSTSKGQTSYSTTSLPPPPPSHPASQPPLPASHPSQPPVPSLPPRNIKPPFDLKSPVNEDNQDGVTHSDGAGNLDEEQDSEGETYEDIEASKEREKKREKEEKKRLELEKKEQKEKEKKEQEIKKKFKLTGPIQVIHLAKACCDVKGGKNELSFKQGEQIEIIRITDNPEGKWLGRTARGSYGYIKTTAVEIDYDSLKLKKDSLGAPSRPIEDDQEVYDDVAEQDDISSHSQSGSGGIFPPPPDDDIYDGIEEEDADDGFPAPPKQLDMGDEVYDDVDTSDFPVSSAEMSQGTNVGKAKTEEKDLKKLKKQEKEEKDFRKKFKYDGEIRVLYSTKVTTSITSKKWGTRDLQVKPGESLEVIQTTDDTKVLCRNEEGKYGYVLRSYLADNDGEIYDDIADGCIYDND
inactive: [1] 0.073 | [2] 0.063 | [3] 0.093 | [4] 0.051 | Nexturastat A 0.011 | vemurafenib -0.009 | [5] 0.169 | [6] -0.03 | givinostat 0.066 | barasertib 0.052 | [7] -0.018 | volasertib -0.201 | [8] 0.263 | epoxomicin 0.052 | [9] -0.057 | [10] -0.008 | [11] 0.019 | rosiglitazone 0.115 | [12] -0.068 | [13] -0.246

GATD1 (UniProt Q8NB37)
Chain of UniProt Q8NB37 (Q8NB37 whole entry, looked up): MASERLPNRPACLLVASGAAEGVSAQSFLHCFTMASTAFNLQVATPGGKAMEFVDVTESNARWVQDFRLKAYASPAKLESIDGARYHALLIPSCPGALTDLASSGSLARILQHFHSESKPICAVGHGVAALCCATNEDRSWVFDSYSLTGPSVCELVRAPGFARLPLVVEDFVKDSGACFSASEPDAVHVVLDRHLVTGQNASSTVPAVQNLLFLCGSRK
inactive: [1] 0.054 | [2] -0.041 | [3] -0.023 | [4] -0.108 | Nexturastat A 0.067 | vemurafenib -0.047 | [5] -0.06 | [6] 0.021 | givinostat 0.013 | barasertib 0.024 | [7] -0.023 | volasertib -0.009 | [8] -0.032 | epoxomicin 0.078 | [9] 0.013 | [10] -0.034 | [11] -0.02 | rosiglitazone 0.013 | [12] 0.011 | [13] -0.049

HEXB (UniProt P07686)
Chain of UniProt P07686 (P07686 whole entry, looked up): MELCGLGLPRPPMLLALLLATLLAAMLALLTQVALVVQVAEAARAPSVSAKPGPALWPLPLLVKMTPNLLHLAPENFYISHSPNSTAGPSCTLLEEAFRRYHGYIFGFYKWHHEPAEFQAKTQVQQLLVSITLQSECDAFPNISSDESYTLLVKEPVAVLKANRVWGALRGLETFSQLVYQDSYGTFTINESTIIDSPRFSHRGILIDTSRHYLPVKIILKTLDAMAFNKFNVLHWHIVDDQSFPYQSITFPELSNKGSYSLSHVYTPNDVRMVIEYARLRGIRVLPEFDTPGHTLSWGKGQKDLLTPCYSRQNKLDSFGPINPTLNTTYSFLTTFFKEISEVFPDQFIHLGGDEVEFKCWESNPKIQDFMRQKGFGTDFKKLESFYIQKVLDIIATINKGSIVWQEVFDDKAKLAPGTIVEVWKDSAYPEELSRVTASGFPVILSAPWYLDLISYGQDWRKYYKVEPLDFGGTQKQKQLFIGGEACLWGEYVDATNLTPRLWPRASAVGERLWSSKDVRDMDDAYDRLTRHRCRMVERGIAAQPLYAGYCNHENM
inactive: [1] 0 | [2] 0.029 | [3] 0.028 | [4] 0.022 | Nexturastat A -0.078 | vemurafenib -0.003 | [5] -0.001 | [6] -0.019 | givinostat -0.016 | barasertib -0.015 | [8] -0.013 | epoxomicin -0.006 | [9] 0.031 | [10] 0.019 | [11] 0 | rosiglitazone -0.008 | [12] -0.047
active: [7] -0.426 | volasertib -0.396 | [13] -0.563

HBZ (UniProt P02008)
Chain of UniProt P02008 (P02008 whole entry, looked up): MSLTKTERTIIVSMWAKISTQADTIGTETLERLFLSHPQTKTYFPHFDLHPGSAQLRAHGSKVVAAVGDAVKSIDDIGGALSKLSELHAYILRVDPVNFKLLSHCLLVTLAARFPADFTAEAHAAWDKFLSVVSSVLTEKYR
inactive: [1] 0.01 | [2] -0.074 | [3] 0.025 | [4] 0.042 | Nexturastat A -0.013 | vemurafenib -0.028 | [5] -0.006 | [6] -0.008 | givinostat -0.052 | barasertib 0.044 | [7] 0.03 | volasertib -0.065 | [8] -0.026 | [9] 0.061 | [10] -0.021 | [11] 0.019 | rosiglitazone -0.005 | [12] -0.012 | [13] 0.016
active: epoxomicin 0.288

GATA1 (UniProt P15976)
Chain of UniProt P15976 (P15976 whole entry, looked up): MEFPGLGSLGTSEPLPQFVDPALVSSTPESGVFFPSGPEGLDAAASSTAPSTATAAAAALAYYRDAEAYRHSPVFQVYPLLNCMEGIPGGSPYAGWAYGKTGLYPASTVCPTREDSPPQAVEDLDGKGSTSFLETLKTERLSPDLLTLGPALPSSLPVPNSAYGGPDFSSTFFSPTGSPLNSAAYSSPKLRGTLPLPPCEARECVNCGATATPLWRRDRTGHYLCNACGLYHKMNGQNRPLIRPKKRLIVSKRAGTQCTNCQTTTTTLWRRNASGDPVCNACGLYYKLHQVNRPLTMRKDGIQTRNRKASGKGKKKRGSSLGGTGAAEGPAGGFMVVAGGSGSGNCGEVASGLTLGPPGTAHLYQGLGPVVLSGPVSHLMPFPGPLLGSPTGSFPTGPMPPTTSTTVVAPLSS
inactive: [1] -0.05 | [2] 0.02 | [3] -0.085 | [4] -0.029 | Nexturastat A -0.104 | vemurafenib -0.06 | [5] -0.035 | [6] -0.003 | givinostat -0.047 | barasertib -0.034 | [7] 0.134 | volasertib 0.076 | [8] -0.036 | epoxomicin 0.152 | [9] -0.026 | [10] 0.04 | [11] -0.084 | rosiglitazone -0.021 | [12] 0.046 | [13] 0.119

GALNT4 (UniProt Q8N4A0)
Chain of UniProt Q8N4A0 (Q8N4A0 whole entry, looked up): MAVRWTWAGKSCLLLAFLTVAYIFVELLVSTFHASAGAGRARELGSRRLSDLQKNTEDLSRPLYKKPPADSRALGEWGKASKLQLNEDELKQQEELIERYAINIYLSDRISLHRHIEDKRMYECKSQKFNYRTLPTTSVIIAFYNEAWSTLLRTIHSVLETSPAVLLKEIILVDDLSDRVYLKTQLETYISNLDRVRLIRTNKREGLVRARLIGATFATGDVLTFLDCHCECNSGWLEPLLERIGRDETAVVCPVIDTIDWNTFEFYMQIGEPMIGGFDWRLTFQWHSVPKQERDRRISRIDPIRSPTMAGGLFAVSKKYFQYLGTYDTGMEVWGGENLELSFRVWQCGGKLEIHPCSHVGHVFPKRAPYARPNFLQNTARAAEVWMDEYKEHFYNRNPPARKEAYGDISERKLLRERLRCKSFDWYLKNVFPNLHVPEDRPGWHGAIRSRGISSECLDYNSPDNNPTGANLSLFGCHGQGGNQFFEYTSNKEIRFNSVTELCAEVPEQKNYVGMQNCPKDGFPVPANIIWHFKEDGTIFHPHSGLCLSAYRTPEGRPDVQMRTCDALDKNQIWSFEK
active: volasertib -0.334 | [13] -0.367
inactive: [1] 0.008 | [2] 0.017 | [3] -0.029 | [4] 0.013 | Nexturastat A -0.049 | vemurafenib -0.037 | [5] -0.001 | [6] -0.01 | givinostat 0.005 | barasertib 0.011 | [7] -0.062 | [8] -0.032 | epoxomicin -0.041 | [9] -0.032 | [10] -0.031 | [11] 0.007 | rosiglitazone 0.051 | [12] -0.007

GSK3A (UniProt P49840)
Chain of UniProt P49840 (P49840 whole entry, looked up): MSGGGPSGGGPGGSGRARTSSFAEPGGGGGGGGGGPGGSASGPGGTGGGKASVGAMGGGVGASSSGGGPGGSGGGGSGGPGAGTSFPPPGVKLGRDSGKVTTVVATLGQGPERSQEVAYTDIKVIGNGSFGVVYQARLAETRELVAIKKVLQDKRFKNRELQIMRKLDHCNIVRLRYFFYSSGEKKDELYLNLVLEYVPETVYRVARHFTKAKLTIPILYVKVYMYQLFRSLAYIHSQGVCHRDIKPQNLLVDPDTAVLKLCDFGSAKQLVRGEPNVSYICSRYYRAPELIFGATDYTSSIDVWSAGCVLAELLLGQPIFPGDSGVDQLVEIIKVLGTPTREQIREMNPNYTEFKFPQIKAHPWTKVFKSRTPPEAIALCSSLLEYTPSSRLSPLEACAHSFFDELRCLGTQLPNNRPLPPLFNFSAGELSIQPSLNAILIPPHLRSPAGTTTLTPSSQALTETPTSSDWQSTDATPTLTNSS
inactive: [1] -0.025 | [2] 0.009 | [3] 0.197 | [4] 0.021 | Nexturastat A -0.094 | vemurafenib -0.023 | [5] -0.003 | [6] -0.039 | givinostat -0.053 | barasertib 0.014 | [7] -0.067 | volasertib 0.002 | [8] 0.002 | epoxomicin 0 | [9] 0.025 | [10] -0.101 | [11] -0.008 | rosiglitazone 0.017 | [12] -0.066 | [13] 0.033
